ZTA counter: blocks Epstein-Barr virus ZTA, an EBNA-1 counter-screen. P03206. ZTA-DNA binding, fluorescence polarization. inhibition, % at 11 µM. 320,000 tested, 0.15% active. AID 2234; in the data active means inhibition above about 33%
Target sequence (P03206 whole entry, looked up): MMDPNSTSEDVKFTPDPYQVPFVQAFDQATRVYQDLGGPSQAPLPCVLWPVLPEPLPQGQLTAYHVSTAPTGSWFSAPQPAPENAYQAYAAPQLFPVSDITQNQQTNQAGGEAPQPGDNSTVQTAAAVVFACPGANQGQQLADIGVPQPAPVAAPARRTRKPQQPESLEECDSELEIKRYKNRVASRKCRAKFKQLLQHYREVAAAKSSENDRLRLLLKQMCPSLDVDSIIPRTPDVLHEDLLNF
PolyA inhibitor: blocks polyadenylation in yeast reporter cells. S. cerevisiae SKY197-pL101 polyadenylation reporter, beta-gal luminescence; efflux-impaired pdr1/pdr3 knockout yeast; score 100 = 6 SD above DMSO. activity score, % at 12 µM. 300,000 tested, 0.02% active;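 active means lowest replicate activity score at least 50, where 100 means six control SD above control mean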;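 further: yeast exposed to compound for 9 h at 30 °C; higher score means more reporter readthrough which indicates perturbed polyadenylation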
NALP1 yeast inh: inhibitors of NALP1 inflammasome in yeast. S. cerevisiae NALP1/ASC/caspase-1 growth, X-gal OD620, 72 h. inhibition, % at 10 µM. 280,000 tested, 0.61% active. AID 2071; in the data active means inhibition mostly above about 24%, no sharp cut-off; inactive means mostly below about 32%
EBNA-1 inh: blocks EBNA-1 binding to DNA | 300,000 tested, 0.34% active | inhibition, % at 14.8 µM | EBNA-1 DNA binding, fluorescence polarization | AID 1950; in the data active means inhibition above about 28%
NALP3 yeast inh: inhibitors of NALP3 inflammasome in yeast. inhibition, % at 10 µM. AID 2825. 330,000 tested, 0.39% active. Yeast reconstituted NLRP3/ASC/caspase-1, beta-gal luminescence, 24 h;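 active means inhibition of 50% or more; inactive means inhibition below 50%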
dFosB activator: mouse delta FosB homodimer activation; P13346; activation, % at 25 µM; 340,000 tested, 0.99% active; purified delta FosB, TAMRA-CDK5 oligo fluorescence polarization; percent of positive-control signal above neutral wells; AID 493131;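 active means mean activation above about 17%, with every replicate also reaching it, limit read from the data, passing the limit was not always enough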
Zta DNA confirm: EBV ZTA DNA binding inhibition, confirmation; 320 tested, 30% active; inhibition, % at 11.1 µM; shares compounds with ZTA counter; Zta-ZRE DNA binding, fluorescence polarization; AID 2361;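 active means mean inhibition across triplicate runs above the hit threshold derived for the original primary screen, cut at about 33% in these data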
EBNA-1 counter: counter-screen for ZTA inhibitors: EBNA-1 DNA binding inhibition; shares compounds with ZTA counter; fluorescence polarization; inhibition, % at 14.8 µM; 320 tested, under 10 active; AID 2362; call rule not given here
Of the large screens only hits and unclear results are named; the others gave an inactive call (follow-up assays come after a bar, where shown). Rows were chosen to be rich in hits. Some 2.2% of all compounds tested hit in one or more screens of this group.

O=C(Nc1cccc(S(=O)(=O)N2CCCC2)c1)c1ccc(Cl)nc1	none (no result: ZTA counter, PolyA inhibitor, NALP1 yeast inh, EBNA-1 inh)
COc1ccc(S(=O)(=O)/N=C2\C=C(Nc3ccc(O)cc3)C(=O)c3ccccc32)cc1	ZTA counter 35 | Zta DNA confirm inactive | EBNA-1 counter inactive
CCN(CC(=O)Nc1c(F)cccc1F)C(=O)C1Cc2ccccc2CN1S(=O)(=O)CC (centres undefined)	none (no result: NALP1 yeast inh)
Cc1ccc(NC(=O)c2cc(-c3cc(C)c(C)cc3O)n[nH]2)cc1C	none
CCNc1c([N+](=O)[O-])c(=O)oc2ccccc12	ZTA counter 35 | Zta DNA confirm inactive | EBNA-1 counter inactive

Compound activity (PubChem BioAssay)
